# ± gives the standard deviation. In all, about 6,200 sequences were measured (“pre-steady-state target cleavage rate”: median about 0.29, highest 2% from about 2 on). This is one part of a sample in which the highest values are shown more often than they occur.
# Tested on: MIWI (PIWIL1) piRISC loaded with piRNA #1 (30 nt)
# Experiment: pre-steady-state target cleavage rate (min^-1); MIWI and MILI are mouse PIWI proteins and EfPiwi is from a freshwater sponge; tags in brackets are library labels; higher = faster piRNA-guided slicing of the target
# Settings: guide: piRNA #1 5'p-UGAGGUAGUAGGUUGUAUAGUAUCCAGAGG; auxiliary factor: 500 nM mouse GTSF1
# Experimental: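 Cleave-'n-Seq: a library of target RNAs (target site embedded in constant flanks, ACAGCATTCCGCGTTAGTGATATCCG... 5' flank; DNA-blocked outside the site) at 0.1 nM was incubated with 1 nM active mouse MILI or MIWI piRISC (synthetic 5'-monophosphorylated piRNA guide) with or without 500 nM mouse GTSF1 at 33 °C for 1 min to 16 h. Uncleaved targets were sequenced and normalised to non-target controls, and the pooled three trials were fitted to a burst-and-steady-state model to give the pre-steady-state cleavage rate (min^-1; k3 is constrained to at most 1e-4). Sequence is the target site only; target names encode pairing extent (gX:gY) and contiguous / 1-mismatch / 2-mismatch / bulge geometry. Fits with R² ≤ 0 are excluded.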
row,Sequence,pre-steady-state target cleavage rate
1,GGAGACCUAACUUAUACAACCUACUACCUCA,0.23 ± 0.041
2,GGAGACGAUACUAUAGAACCUACUACCUCA,1.14 ± 0.066
3,CCUCUGGAUACUAUACAACCUAUUACCUCA,2.07 ± 0.13
4,CUUCUGGAUACUAUACAACCUACUACCUCA,1.99 ± 0.11
5,GGUCUGGAUAGUAUACAACCUACUACCUGA,0.248 ± 0.041
6,GCUCUGGAUACCUAUACAACCUACUACCUCA,1.06 ± 0.08
7,GCGCUGGAUACUAUACAACCUACUACCUCA,1.85 ± 0.1
8,GCUCCUGGAUACUAUACAACCUACUACCUCA,2.13 ± 0.11
9,GGAGACCUAUCUAUACAACCUACUACCUUA,0.905 ± 0.069
10,GGACUGGAUACUAUACAAGGUACUACCUCA,0.331 ± 0.036
11,GCUCUGCAUACUAUUCAACCUACUACCUCA,1.93 ± 0.12
12,GCACUGGAUACUAUACAUCCUACUACCUCA,1.88 ± 0.096
13,GGAGACCAUACUAUUCUACCUACUACCUCA,0.224 ± 0.035
14,GCUCUGGCAUACUAUACAACCUACUACCUCA,2.17 ± 0.12
15,CCUCUGGAUACUAUACAACCUACUAUCUCA,1.09 ± 0.076
16,GCUAUGGAUACUAUACAACCUACUACCUCA,1.93 ± 0.092
17,CCGCUGGAUACUAUACAACCUACUACCUCA,1.88 ± 0.094
18,GGAGACGAUACUAUACAACCUACUACCGUCA,0.443 ± 0.065
19,GCUCUGGAUACUAUACAACCUACCUACCUCA,1.63 ± 0.091
20,CCUCUGGAAACUAUACAACCUACUACCACA,2.19 ± 0.26

row,Sequence,pre-steady-state target cleavage rate
1,GCUCUGCUUACUAUACAACCUACUACCUCA,1.96 ± 0.12
2,GGUCUGCAUACUUUACAACCUACUACCUCA,1.48 ± 0.12
3,GGAGAGGAUACUAUACAACCUAGUACCUCA,0.145 ± 0.031
4,GGAGACGAUACUAUACAACCUACUACCUUA,1.35 ± 0.09
5,GCUCUGGAUAAUAUACAACCUACUACCUCA,2.07 ± 0.13
6,GCUCUAGAUACUAUACAACCUACUACCUCA,2.09 ± 0.12
7,CCUUUGGAUACUAUACAACCUACUACCUCA,2.3 ± 0.12
8,GGUCAGGAUUCUAUACAACCUACUACCUCA,1.77 ± 0.12
9,GCUCUGGAAACUAUUCAACCUACUACCUCA,1.68 ± 0.12
10,GCUCUGAUACUAUACAACCUACUACCUCA,1.9 ± 0.12
11,CCUCUCGAUACUAUACAACCUACUACCUGA,0.985 ± 0.087
12,GGUCUCGAUACUAAACAACCUACUACCUCA,1.68 ± 0.12
13,GGAGACCUAUCUAUACAACCUACUACCUGA,0.516 ± 0.057
14,GGAGACCUAUCUUUUCAACCUACUACCUCA,0.0982 ± 0.032
15,CCUCGUGGAUACUAUACAACCUACUACCUCA,2.17 ± 0.16
16,CCUCUCGAUUCUAUACAACCUACUACCUCA,2.25 ± 0.15
17,CCUCUGGAUACUAUACAGACCUACUACCUCA,0.0114 ± 0.0052
18,GGUCUGGAUAAUAUACAACCUACUACCUCA,1.88 ± 0.12
19,GGUCUUGAUACUAUACAACCUACUACCUCA,1.87 ± 0.11
20,GGAGUAGAUACUAUACAACCUACUACCUCA,1.55 ± 0.074
